Out of some 3,200 compounds screened, about 300 (9.4%) showed activity. The list comes from a sample in which actives are over-represented; it also holds similar structures and randomly drawn compounds.
System: A673/TR/shEF
Test: cell viability (LOESS-normalised, relative to median of negative controls) (log2 ratio); higher = more viable cells (less compound effect), active = hit call of the paper (over 3 MAD below the median)
Conditions: treatment time: 72 h
Method in brief: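 A673/TR/shEF Ewing sarcoma cells were plated at 1,500 per well in 384-well plates and cultured with or without doxycycline, added 24 h before compounds, to induce EWS-FLI1 shRNA knockdown. Library compounds at two or more concentrations, alongside DMSO controls, were applied for three days. Cell viability was measured by CellTiter-Glo luminescence on an Envision reader. Readings were LOESS-corrected per plate, divided by the median of negative controls and log2-transformed, and hits were wells lying at least three median absolute deviations from the median of all screened wells.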

[1] = 0.103 µM, library screen: screen3, EWS-FLI1 expression: high (no doxycycline)
[2] = 0.103 µM, library screen: screen3, EWS-FLI1 expression: low (doxycycline-induced shRNA knockdown)
[3] = 0.308 µM, library screen: screen3, EWS-FLI1 expression: high (no doxycycline)
[4] = 0.308 µM, library screen: screen3, EWS-FLI1 expression: low (doxycycline-induced shRNA knockdown)
[5] = 0.926 µM, library screen: screen3, EWS-FLI1 expression: high (no doxycycline)
[6] = 0.926 µM, library screen: screen3, EWS-FLI1 expression: low (doxycycline-induced shRNA knockdown)
[7] = 2.8 µM, library screen: screen3, EWS-FLI1 expression: high (no doxycycline)
[8] = 2.8 µM, library screen: screen3, EWS-FLI1 expression: low (doxycycline-induced shRNA knockdown)
[9] = 8.3 µM, library screen: screen3, EWS-FLI1 expression: high (no doxycycline)
[10] = 8.3 µM, library screen: screen3, EWS-FLI1 expression: low (doxycycline-induced shRNA knockdown)
[11] = 25 µM, library screen: screen3, EWS-FLI1 expression: high (no doxycycline)
[12] = 25 µM, library screen: screen3, EWS-FLI1 expression: low (doxycycline-induced shRNA knockdown)
[13] = 0.25 µM, library screen: screen1, EWS-FLI1 expression: high (no doxycycline)
[14] = 0.25 µM, library screen: screen1, EWS-FLI1 expression: low (doxycycline-induced shRNA knockdown)
[15] = 2.5 µM, library screen: screen1, EWS-FLI1 expression: high (no doxycycline)
[16] = 2.5 µM, library screen: screen1, EWS-FLI1 expression: low (doxycycline-induced shRNA knockdown)
[17] = 0.025 µM, library screen: screen1, EWS-FLI1 expression: high (no doxycycline)
[18] = 0.025 µM, library screen: screen1, EWS-FLI1 expression: low (doxycycline-induced shRNA knockdown)
[19] = 0.25 µM, library screen: screen2, EWS-FLI1 expression: high (no doxycycline)
[20] = 0.25 µM, library screen: screen2, EWS-FLI1 expression: low (doxycycline-induced shRNA knockdown)
[21] = 2.5 µM, library screen: screen2, EWS-FLI1 expression: high (no doxycycline)
[22] = 2.5 µM, library screen: screen2, EWS-FLI1 expression: low (doxycycline-induced shRNA knockdown)
[23] = 25 µM, library screen: screen1, EWS-FLI1 expression: high (no doxycycline)
[24] = 25 µM, library screen: screen1, EWS-FLI1 expression: low (doxycycline-induced shRNA knockdown)

CN1CC[C@H](c2c(O)cc(O)c3c(=O)cc(-c4ccccc4Cl)oc23)[C@H](O)C1
cell viability (log2) [1]: -0.182 (active)
cell viability (log2) [2]: -0.0654 (inactive)
cell viability (log2) [3]: -0.451 (active)
cell viability (log2) [4]: -0.231 (active)
cell viability (log2) [5]: -1.4 (active)
cell viability (log2) [6]: -1.66 (active)
cell viability (log2) [7]: -3.54 (active)
cell viability (log2) [8]: -2.88 (active)
cell viability (log2) [9]: -4.29 (active)
cell viability (log2) [10]: -4.28 (active)
cell viability (log2) [11]: -4.33 (active)
cell viability (log2) [12]: -4.3 (active)

CC(=O)OC1CC[C@@]2(C)C(CC[C@]3(C)C2CCC2C4CC(C)(C)CCC4(C(=O)O)CC[C@]23C)C1(C)C (some centres not stated)
cell viability (log2) [13]: 0.0992 (inactive)
cell viability (log2) [14]: 0.055 (inactive)
cell viability (log2) [15]: 0.145 (inactive)
cell viability (log2) [16]: 0.119 (inactive)

CC(=O)Oc1cc(OC(C)=O)c2c(c1)OC(c1ccc(OC(C)=O)c(OC(C)=O)c1)C(OC(C)=O)C2 (configuration not stated)
cell viability (log2) [13]: 0.1 (inactive)
cell viability (log2) [14]: 0.0336 (inactive)
cell viability (log2) [15]: 0.18 (inactive)
cell viability (log2) [16]: 0.104 (inactive)

CC(C)(O)[C@@H]1Cc2cc3ccc(=O)oc3cc2O1
cell viability (log2) [13]: 0.0301 (inactive)
cell viability (log2) [14]: -0.0352 (inactive)
cell viability (log2) [15]: 0.107 (inactive)
cell viability (log2) [16]: 0.0444 (inactive)

COc1ccccc1-c1cc(=O)c2c(OC)cccc2o1
cell viability (log2) [13]: 0.121 (inactive)
cell viability (log2) [14]: -0.0186 (inactive)
cell viability (log2) [15]: 0.129 (inactive)
cell viability (log2) [16]: 0.0665 (inactive)

COc1cccc(-c2cc(=O)c3ccccc3o2)c1N
cell viability (log2) [17]: 0.268 (inactive)
cell viability (log2) [18]: -0.0228 (inactive)
cell viability (log2) [13]: 0.278
cell viability (log2) [14]: -0.0268 (inactive)
cell viability (log2) [19]: 0.18 (inactive)
cell viability (log2) [20]: 0.11 (inactive)
cell viability (log2) [15]: -0.37 (active)
cell viability (log2) [16]: 0.0789 (inactive)
cell viability (log2) [21]: 0.195 (inactive)
cell viability (log2) [22]: 0.139 (inactive)
cell viability (log2) [23]: -0.0514 (inactive)
cell viability (log2) [24]: 0.0727 (inactive)

COc1ccccc1-c1cc(=O)c2cccc(OC)c2o1
cell viability (log2) [13]: 0.00414 (inactive)
cell viability (log2) [14]: -0.0253 (inactive)
cell viability (log2) [15]: 0.211 (inactive)
cell viability (log2) [16]: 0.0664 (inactive)

Cc1cc(OC(=O)c2c(C)cc(OC(=O)c3c(C)cc(O)cc3O)cc2O)cc(O)c1C(=O)O
cell viability (log2) [13]: 0.154 (inactive)
cell viability (log2) [14]: 0.153 (inactive)
cell viability (log2) [15]: 0.0106 (inactive)
cell viability (log2) [16]: 0.113 (inactive)

CC[n+]1c(-c2ccccc2)c2cc(N)ccc2c2ccc(N)cc21
cell viability (log2) [13]: 0.0617 (inactive)
cell viability (log2) [14]: 0.0391 (inactive)
cell viability (log2) [15]: -1.89 (active)
cell viability (log2) [16]: -0.0126 (inactive)

NCCNC(=O)Cc1ccc(NC(=O)Cc2ccc(Nc3ncnc4c3ncn4C3OC(CO)C(O)C3O)cc2)cc1 (configuration not stated)
cell viability (log2) [19]: 0.211 (inactive)
cell viability (log2) [20]: 0.142 (inactive)
cell viability (log2) [21]: 0.0909 (inactive)
cell viability (log2) [22]: 0.0423 (inactive)

O=C1/C(=C\c2ccccc2F)SC(=S)N1CN1CCOCC1
cell viability (log2) [13]: 0.128 (inactive)
cell viability (log2) [14]: 0.0809 (inactive)
cell viability (log2) [15]: 0.107 (inactive)
cell viability (log2) [16]: -0.00103 (inactive)

CC(=O)NCCCCCC(=O)O
cell viability (log2) [13]: 0.0566 (inactive)
cell viability (log2) [14]: 0.106 (inactive)
cell viability (log2) [15]: 0.0136 (inactive)
cell viability (log2) [16]: 0.0704 (inactive)

NCCCCC(=O)O
cell viability (log2) [13]: 0.172 (inactive)
cell viability (log2) [14]: 0.0951 (inactive)
cell viability (log2) [19]: -0.118 (active)
cell viability (log2) [20]: 0.128 (inactive)
cell viability (log2) [15]: 0.237 (inactive)
cell viability (log2) [16]: 0.0298 (inactive)
cell viability (log2) [21]: 0.0908 (inactive)
cell viability (log2) [22]: 0.116 (inactive)

CCCCCCCC/C=C\CCCCCCCC(=O)O
cell viability (log2) [19]: 0.0706 (inactive)
cell viability (log2) [20]: 0.117 (inactive)
cell viability (log2) [21]: 0.0994 (inactive)
cell viability (log2) [22]: 0.08 (inactive)

O=C(O)CCCCCCCC(=O)O
cell viability (log2) [13]: 0.000753 (inactive)
cell viability (log2) [14]: 0.0938 (inactive)
cell viability (log2) [19]: -0.13 (active)
cell viability (log2) [20]: 0.0952 (inactive)
cell viability (log2) [15]: 0.149 (inactive)
cell viability (log2) [16]: 0.152 (inactive)
cell viability (log2) [21]: 0.0755 (inactive)
cell viability (log2) [22]: 0.0904 (inactive)

NCCCC(=O)O
cell viability (log2) [13]: 0.0628 (inactive)
cell viability (log2) [14]: 0.0888 (inactive)
cell viability (log2) [19]: 0.148 (inactive)
cell viability (log2) [20]: 0.12 (inactive)
cell viability (log2) [15]: 0.21 (inactive)
cell viability (log2) [16]: 0.0413 (inactive)
cell viability (log2) [21]: 0.0279 (inactive)
cell viability (log2) [22]: 0.142 (inactive)

NCCCCCC(=O)O
cell viability (log2) [1]: 0.214 (inactive)
cell viability (log2) [2]: 0.078 (inactive)
cell viability (log2) [13]: 0.0812 (inactive)
cell viability (log2) [14]: 0.00994 (inactive)
cell viability (log2) [19]: -0.00366 (inactive)
cell viability (log2) [20]: 0.09 (inactive)
cell viability (log2) [3]: 0.0847 (inactive)
cell viability (log2) [4]: 0.0858 (inactive)
cell viability (log2) [5]: 0.107 (inactive)
cell viability (log2) [6]: 0.0768 (inactive)
cell viability (log2) [15]: 0.144 (inactive)
cell viability (log2) [16]: 0.111 (inactive)
cell viability (log2) [21]: 0.0922 (inactive)
cell viability (log2) [22]: 0.111 (inactive)
cell viability (log2) [7]: 0.141 (inactive)
cell viability (log2) [8]: 0.0677 (inactive)
cell viability (log2) [9]: 0.085 (inactive)
cell viability (log2) [10]: 0.128 (inactive)
cell viability (log2) [11]: 0.0538 (inactive)
cell viability (log2) [12]: 0.145 (inactive)

COC(=O)[C@@H]1OC(=O)C2OC23[C@@]1(C)CCC1[C@]2(C)C(C[C@@H](O)[C@]13C)C(C)(C)[C@H](OC(C)=O)C[C@@H]2OC(C)=O (some centres not stated)
cell viability (log2) [13]: 0.0653 (inactive)
cell viability (log2) [14]: 0.123 (inactive)
cell viability (log2) [15]: 0.0967 (inactive)
cell viability (log2) [16]: 0.0969 (inactive)

COCCN1C(=O)C(=Cc2c(Cl)cccc2Cl)SC1=S
cell viability (log2) [13]: 0.153 (inactive)
cell viability (log2) [14]: 0.208 (inactive)
cell viability (log2) [15]: 0.122 (inactive)
cell viability (log2) [16]: 0.19 (inactive)

COc1c(C=O)c(O)cc2c1C(=O)c1ccccc1C2=O
cell viability (log2) [17]: 0.0865 (inactive)
cell viability (log2) [18]: 0.0031 (inactive)
cell viability (log2) [13]: 0.118 (inactive)
cell viability (log2) [14]: -0.13 (inactive)
cell viability (log2) [15]: 0.0699 (inactive)
cell viability (log2) [16]: -0.209 (inactive)
cell viability (log2) [23]: 0.0121 (inactive)
cell viability (log2) [24]: -0.781 (inactive)

COc1cc(C)c2c(=O)c3c(O)cc(O)cc3oc2c1
cell viability (log2) [13]: -0.0797 (inactive)
cell viability (log2) [14]: 0.0363 (inactive)
cell viability (log2) [15]: 0.0175 (inactive)
cell viability (log2) [16]: 0.108 (inactive)

CC(C)c1c(O)ccc2c1CCC1[C@@](C)(C=O)CCC[C@]21C (some centres not stated)
cell viability (log2) [13]: 0.0641 (inactive)
cell viability (log2) [14]: 0.0754 (inactive)
cell viability (log2) [15]: 0.163 (inactive)
cell viability (log2) [16]: 0.289 (inactive)

CC1=C(C(=O)Nc2ccccc2Cl)C(c2ccc(O)cc2)NC(=S)N1 (configuration not stated)
cell viability (log2) [13]: 0.145 (inactive)
cell viability (log2) [14]: -0.0151 (inactive)
cell viability (log2) [15]: 0.191 (inactive)
cell viability (log2) [16]: -0.0985 (inactive)

CCN(CC)c1ccc(C2C(C(=O)OC)=C(C)NC(C)=C2C(=O)OC)cc1
cell viability (log2) [13]: 0.121 (inactive)
cell viability (log2) [14]: 0.087 (inactive)
cell viability (log2) [15]: 0.202 (inactive)
cell viability (log2) [16]: 0.078 (inactive)

CC[C@H](CC[C@@H](C)[C@H]1CC[C@H]2[C@@H]3CC=C4C[C@@H](OC(C)=O)CC[C@]4(C)[C@H]3CC[C@]12C)C(C)C
cell viability (log2) [13]: 0.121 (inactive)
cell viability (log2) [14]: 0.139 (inactive)
cell viability (log2) [15]: 0.109 (inactive)
cell viability (log2) [16]: 0.182 (inactive)

CCCCCCCCCCCCC(=O)N1CCCCC1CNC(=O)C(N)CCCCN (configuration not stated)
cell viability (log2) [19]: 0.125 (inactive)
cell viability (log2) [20]: 0.1 (inactive)
cell viability (log2) [21]: 0.117 (inactive)
cell viability (log2) [22]: 0.072 (inactive)

Source: the supplement of paper PMC6089552
